Laboratory results: PubChem BioAssay (Tox21)
Inconclusive results are not listed. Where a call stands in place of a potency, no number is given. Active and inactive are the calls of the source. Unless noted, calls come from the whole dose curve; as a rule, active = well fitted curve in the direction sought with a large enough effect in the repeat runs; inconclusive = weak or mixed curves; inactive = no such curve, though single readings can be large; an effect the other way counts as inactive or inconclusive.

How the values were obtained:
[1] = qHTS assay to identify small molecule antagonists of the thyroid receptor (TR) signaling pathway - cell viability counter screen (AID 743064); note: nearly all actives have a fitted effect of over 50% in size; note: potency is the fitted concentration of half-maximal effect
Method in brief: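 CellTiter-Fluor readout, 30 min at 37 °C/5% CO2, following 23.5 h incubation of GH3.TRE-Luc cells with test compound and 1 nM T3 (final).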

[2] = qHTS assay to identify small molecule antagonists of the thyroid receptor (TR) signaling pathway (AID 743065); note: nearly all actives have a fitted effect of over 55% in size; note: potency is the fitted concentration of half-maximal effect
Method in brief: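 GH3.TRE-Luc rat pituitary cells (two TREs driving luciferase) were dosed with compound, then stimulated with 1 nM T3 (final) for 23.5 h at 37 C. ONE-Glo luminescence was the read-out, with CellTiter-Fluor fluorescence as the cytotoxicity counter-screen.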

[3] = system: thyroid hormone receptor (rat, GH3 cells); test: qHTS assay to identify small molecule agonists of the thyroid receptor (TR) signaling pathway (AID 743066; calls by dose curve)
[4] = target: Estrogen receptor (Homo sapiens) (UniProt P03372); test: qHTS assay to identify small molecule antagonists of the estrogen receptor alpha (ER-alpha) signaling pathway (AID 743069; active = well fitted curve in the direction sought with a large enough effect in the signal ratio in the repeat runs, not every such curve was filed as active; the % refers to the signal ratio)
Estrogen receptor (Homo sapiens), sequence (P03372 whole entry, looked up): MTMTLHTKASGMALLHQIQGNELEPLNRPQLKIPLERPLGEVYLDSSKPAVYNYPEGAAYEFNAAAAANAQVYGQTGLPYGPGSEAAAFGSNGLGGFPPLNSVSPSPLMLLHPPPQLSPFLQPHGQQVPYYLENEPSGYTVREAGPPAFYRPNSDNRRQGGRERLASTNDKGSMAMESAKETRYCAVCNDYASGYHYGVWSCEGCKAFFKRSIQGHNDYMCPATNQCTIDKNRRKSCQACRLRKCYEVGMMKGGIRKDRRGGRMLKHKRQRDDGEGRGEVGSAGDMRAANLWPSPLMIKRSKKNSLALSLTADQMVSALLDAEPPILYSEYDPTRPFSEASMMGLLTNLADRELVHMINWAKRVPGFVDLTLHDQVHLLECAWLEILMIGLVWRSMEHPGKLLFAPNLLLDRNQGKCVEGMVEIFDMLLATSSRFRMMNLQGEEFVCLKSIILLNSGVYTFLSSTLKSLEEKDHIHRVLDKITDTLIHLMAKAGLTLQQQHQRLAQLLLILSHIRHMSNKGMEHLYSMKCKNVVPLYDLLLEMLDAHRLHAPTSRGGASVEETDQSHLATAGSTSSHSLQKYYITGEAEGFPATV
Method in brief: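 Reporter cells (ER-alpha-bla, HEK293 background) are conditioned overnight in stripped-serum medium (2% charcoal-stripped FBS). Compound and 17beta-estradiol exposure runs 18 hr at 37C, 5% CO2.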

[5] = qHTS assay to identify small molecule antagonists of the estrogen receptor alpha (ER-alpha) signaling pathway - cell viability counter screen (AID 743074; calls by dose curve;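 note: HEK293 cells carrying ER-alpha-UAS-bla reporter stimulated with 17beta-estradiol; nearly all actives have a fitted effect of over 45% in size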)
[6] = target: Estrogen receptor (Homo sapiens) (UniProt P03372); test: qHTS assay to identify small molecule agonists of the estrogen receptor alpha (ER-alpha) signaling pathway (AID 743075; calls by dose curve;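 note: HEK293 GripTite cells with ER-alpha and UAS-driven beta-lactamase reporter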)
[7] = target: Estrogen receptor (Homo sapiens) (UniProt P03372); test: qHTS assay to identify small molecule agonists of the estrogen receptor alpha (ER-alpha) signaling pathway using the BG1 cell line (AID 743079); note: nearly all actives have a fitted effect of over 20% in size; note: potency is the fitted concentration of half-maximal effect
[8] = qHTS assay to identify small molecule antagonists of the estrogen receptor alpha (ER-alpha) signaling pathway using the BG1 cell line (AID 743080; calls by dose curve;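 note: BG1 cells stimulated with 17beta-estradiol alongside compound; series mostly up to about 70 µM; nearly all actives have a fitted effect of over 25% in size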)
Method in brief: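 BG1-Luc-4E2 cells (endogenous full-length ER-alpha, stable 4×ERE-luciferase) were starved 5 days in phenol-red-free medium with 10% charcoal-stripped FBS, plated 24 h, then given compound plus 17beta-estradiol for 21.5 h at 37 C; ONE-Glo luminescence read after 30 min.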

[9] = qHTS assay to identify small molecule antagonists of the estrogen receptor alpha (ER-alpha) signaling pathway using the BG1 cell line - cell viability counter screen (AID 743081);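 note: compound given together with 17beta-estradiol as the ER stimulus; series mostly up to about 70 µM; nearly all actives have a fitted effect of over 45% in size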
[10] = target: Aromatase (Homo sapiens) (UniProt P11511); test: qHTS assay to identify aromatase inhibitors (AID 743083); note: series mostly up to about 70 µM; nearly all actives have a fitted effect of over 55% in size
Aromatase (Homo sapiens), sequence (P11511 whole entry, looked up): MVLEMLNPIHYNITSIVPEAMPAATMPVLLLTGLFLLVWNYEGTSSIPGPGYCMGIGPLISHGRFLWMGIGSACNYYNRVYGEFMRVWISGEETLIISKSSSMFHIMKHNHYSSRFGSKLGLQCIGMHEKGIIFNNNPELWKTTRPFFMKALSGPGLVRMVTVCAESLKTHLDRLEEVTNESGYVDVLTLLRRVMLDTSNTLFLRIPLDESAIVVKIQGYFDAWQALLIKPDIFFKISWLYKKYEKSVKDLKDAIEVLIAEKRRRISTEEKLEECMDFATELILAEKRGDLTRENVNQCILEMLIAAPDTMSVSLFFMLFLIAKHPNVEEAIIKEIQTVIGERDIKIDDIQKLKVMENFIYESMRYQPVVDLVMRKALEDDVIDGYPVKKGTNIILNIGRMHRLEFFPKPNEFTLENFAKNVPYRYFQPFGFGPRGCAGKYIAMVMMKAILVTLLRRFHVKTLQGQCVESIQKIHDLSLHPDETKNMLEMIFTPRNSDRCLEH

[11] = qHTS assay to identify aromatase inhibitors - cell viability counter screen (AID 743084);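 note: cells stimulated with testosterone during compound exposure; nearly all actives have a fitted effect of over 55% in size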
[12] = target: Aryl hydrocarbon receptor (Homo sapiens) (UniProt P35869); test: qHTS assay to identify small molecule that activate the aryl hydrocarbon receptor (AhR) signaling pathway (AID 743085); note: nearly all actives have a fitted effect of over 15% in size; note: potency is the fitted concentration of half-maximal effect;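 for activation: HG2L7.5c1 human HepG2 liver cells with stably integrated DRE-driven firefly reporter; series mostly up to about 70 µM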
Aryl hydrocarbon receptor (Homo sapiens), sequence (P35869 whole entry, looked up): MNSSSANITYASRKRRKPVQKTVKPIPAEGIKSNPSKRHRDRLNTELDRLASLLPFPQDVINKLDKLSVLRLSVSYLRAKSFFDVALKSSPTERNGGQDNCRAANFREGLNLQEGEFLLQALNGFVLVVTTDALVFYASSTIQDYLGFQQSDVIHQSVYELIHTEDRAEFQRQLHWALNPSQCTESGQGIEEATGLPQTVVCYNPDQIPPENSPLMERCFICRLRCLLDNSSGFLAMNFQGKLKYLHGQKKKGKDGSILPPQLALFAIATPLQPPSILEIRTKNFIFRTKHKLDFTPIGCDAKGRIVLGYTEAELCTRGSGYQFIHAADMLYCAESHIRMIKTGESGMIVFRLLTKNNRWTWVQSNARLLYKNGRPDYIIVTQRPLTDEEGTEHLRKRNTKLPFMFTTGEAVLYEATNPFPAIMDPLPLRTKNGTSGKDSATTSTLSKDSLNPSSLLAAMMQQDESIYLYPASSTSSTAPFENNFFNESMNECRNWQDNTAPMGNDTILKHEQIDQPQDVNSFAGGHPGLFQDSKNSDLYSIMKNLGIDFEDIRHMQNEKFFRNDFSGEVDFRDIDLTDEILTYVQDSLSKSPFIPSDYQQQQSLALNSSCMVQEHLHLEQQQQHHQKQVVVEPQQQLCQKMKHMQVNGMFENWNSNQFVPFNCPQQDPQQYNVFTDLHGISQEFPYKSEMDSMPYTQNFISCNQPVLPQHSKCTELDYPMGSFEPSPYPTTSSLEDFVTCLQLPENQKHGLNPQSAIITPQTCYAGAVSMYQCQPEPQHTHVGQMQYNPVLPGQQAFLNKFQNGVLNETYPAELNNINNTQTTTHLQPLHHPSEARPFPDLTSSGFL
Method in brief: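 Stably transfected human liver carcinoma cells (HG2L7.5c1; 20 DRE-firefly luciferase) were incubated 5 h, dosed, and kept 24 h at 37C. Agonism was scored from increased luciferase luminescence.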

[13] = qHTS assay to identify small molecule that activate the aryl hydrocarbon receptor (AhR) signaling pathway - cell viability counter screen (AID 743086);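 note: HepG2 liver cells carrying the AhR DRE luciferase reporter; series mostly up to about 70 µM; nearly all actives have a fitted effect of over 45% in size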
Method in brief: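 HepG2-AhR-luc (HG2L7.5c1) cells, 4000/well, treated 24 h at 37 C with compound; viability measured as CellTiter-Fluor fluorescence after 30 min in the same wells as the luciferase read.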

[14] = target: Peroxisome proliferator-activated receptor gamma (Homo sapiens) (UniProt P37231); test: qHTS assay to identify small molecule agonists of the peroxisome proliferator-activated receptor gamma (PPARg) signaling pathway (AID 743094; active = well fitted activation curve with a large enough effect in the signal ratio in the repeat runs, not every such curve was filed as active; the % refers to the signal ratio)
Peroxisome proliferator-activated receptor gamma (Homo sapiens), sequence (P37231 whole entry, looked up): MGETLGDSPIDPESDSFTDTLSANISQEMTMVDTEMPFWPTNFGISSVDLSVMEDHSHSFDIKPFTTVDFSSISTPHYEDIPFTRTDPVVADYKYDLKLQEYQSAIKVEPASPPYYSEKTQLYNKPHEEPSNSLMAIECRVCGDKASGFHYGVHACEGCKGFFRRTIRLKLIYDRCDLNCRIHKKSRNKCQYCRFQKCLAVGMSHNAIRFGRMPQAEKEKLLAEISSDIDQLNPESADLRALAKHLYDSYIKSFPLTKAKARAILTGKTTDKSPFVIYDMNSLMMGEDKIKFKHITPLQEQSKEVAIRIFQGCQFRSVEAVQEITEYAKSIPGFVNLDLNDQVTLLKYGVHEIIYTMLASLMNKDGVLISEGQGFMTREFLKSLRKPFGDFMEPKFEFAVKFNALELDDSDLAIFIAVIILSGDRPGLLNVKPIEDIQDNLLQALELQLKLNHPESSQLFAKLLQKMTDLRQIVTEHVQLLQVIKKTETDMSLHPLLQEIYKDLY
Method in brief: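 Following 5 h plating at 37C, PPARg-bla HEK293H cells receive compound or DMSO for 17 h; fluorescence intensity is recorded after LiveBLAzer B/G loading for 1 h at room temperature.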

[15] = qHTS assay to identify small molecule antagonists of the peroxisome proliferator-activated receptor gamma (PPARg) signaling pathway - cell viability counter screen (AID 743194); conditions: Potency: co-treated with 50 nM rosiglitazone; note: nearly all actives have a fitted effect of over 55% in size
Method in brief: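 Cytotoxicity counter screen in PPARg-bla HEK293H cells, same wells as reporter assay. Compounds plus 50 nM rosiglitazone (final) for 17 h at 37 C, then viability read by CellTiter-Glo luminescence.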

[16] = qHTS assay for small molecule agonists of the antioxidant response element (ARE) signaling pathway (AID 743202; active = well fitted activation curve with a large enough effect in the signal ratio in the repeat runs, not every such curve was filed as active; the % refers to the signal ratio)
Method in brief: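 Agonist mode reporter screen: HepG2 cells with ARE-controlled beta-lactamase are incubated with test compounds for 16 h at 37 C, and beta-lactamase activity is measured as fluorescence of cleaved B/G FRET substrate.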

[17] = qHTS assay for small molecule agonists of the antioxidant response element (ARE) signaling pathway - cell viability counter screen (AID 743203; calls by dose curve; note: nearly all actives have a fitted effect of over 55% in size)
Method in brief: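 Compounds in DMSO were pinned onto ARE-bla HepG2 cells plated 5 hrs earlier at 2,000 cells/well. Sixteen hours later at 37C/5% CO2, CellTiter-Glo was added and luminescence measured after 30 min at room temperature.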

[18] = qHTS assay for small molecule activators of the heat shock response signaling pathway - cell viability counter screen (AID 743209); note: nearly all actives have a fitted effect of over 50% in size
Method in brief: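 Counter screen for cytotoxicity in HeLa HSE-bla reporter cells. Treatment was 5 h at 37 C; viability was detected by luminescent ATP assay (CellTiter-Glo) in the same wells as the beta-lactamase read.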

[19] = qHTS assay for small molecule activators of the heat shock response signaling pathway (AID 743210; active = well fitted activation curve with a large enough effect in the signal ratio in the repeat runs, with a control signal flat, not every such curve was filed as active; the % refers to the signal ratio;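 note: HeLa cells with beta-lactamase reporter driven by heat shock elements; series mostly up to about 63 µM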)
Method in brief: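 Quantitative high-throughput format using an engineered HeLa line in which heat shock response elements drive beta-lactamase; after 5 h with compound, cells received a B/G FRET substrate and fluorescence was read.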

[20] = target: Peroxisome proliferator-activated receptor gamma (Homo sapiens) (UniProt P37231); test: qHTS assay to identify small molecule antagonists of the peroxisome proliferator-activated receptor gamma (PPARg) signaling pathway (AID 743191; calls by dose curve; note: series mostly up to about 63 µM; nearly all actives have a fitted effect of over 30% in size)
Method in brief: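 GeneBLAzer PPARg UAS-bla HEK293H cells, 5 h post-plating, exposed to compounds 17 h at 37C. LiveBLAzer B/G FRET substrate added for 1 h at room temperature; beta-lactamase reporter read by fluorescence intensity.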

SMILES	Potency [1]	Potency [2]	Potency [3]	Potency [4]	Potency [5]	Potency [6]	Potency [7]	Potency [8]	Potency [9]	Potency [10]	Potency [11]	Potency [12]	Potency [13]	Potency [14]	Potency [15]	Potency [16]	Potency [17]	Potency [18]	Potency [19]	Potency [20]
C=CC(=O)NC(C)(C)CC(C)=O	inactive	inactive	inactive	inactive	inactive	inactive	inactive	inactive	inactive	inactive	inactive	inactive	inactive	inactive	inactive	inactive	inactive	inactive	inactive	–
CC(C)(C)c1ccc(CCOc2ncnc3ccccc23)cc1	inactive	inactive	inactive	inactive	inactive	inactive	inactive	inactive	inactive	inactive	inactive	inactive	inactive	–	inactive	inactive	inactive	inactive	inactive	–
O=[N+]([O-])c1cc(Cl)c(Cl)cc1Cl	inactive	inactive	inactive	inactive	inactive	inactive	inactive	inactive	inactive	inactive	inactive	inactive	inactive	inactive	inactive	–	inactive	inactive	inactive	–
CCCC(C)(COC(N)=O)COC(=O)NC(C)C (stereo not drawn)	inactive	inactive	inactive	inactive	inactive	inactive	inactive	inactive	inactive	inactive	inactive	inactive	inactive	inactive	inactive	inactive	inactive	inactive	inactive	inactive
COc1ccc(C(O)(c2cncnc2)C2CC2)cc1 (stereo not drawn)	inactive	inactive	inactive	inactive	inactive	inactive	inactive	inactive	inactive	inactive	inactive	inactive	inactive	inactive	inactive	inactive	inactive	inactive	inactive	inactive
CCOP(=O)(O)C(N)=O	inactive	inactive	inactive	inactive	inactive	inactive	inactive	inactive	inactive	inactive	inactive	inactive	inactive	inactive	inactive	inactive	inactive	inactive	inactive	inactive
CCCCC#N	inactive	inactive	inactive	inactive	inactive	inactive	inactive	inactive	inactive	inactive	inactive	inactive	inactive	–	inactive	inactive	inactive	inactive	inactive	–
CN(C1CCCCC1)C1CCCCC1	inactive	inactive	inactive	inactive	inactive	inactive	inactive	inactive	inactive	inactive	inactive	inactive	inactive	inactive	inactive	inactive	inactive	inactive	inactive	–
COC(=O)C1(O)c2ccccc2-c2ccccc21	inactive	inactive	inactive	inactive	inactive	inactive	inactive	inactive	inactive	inactive	inactive	inactive	inactive	–	inactive	–	inactive	inactive	–	–
CCCCCCCCCCCCN(C)C	inactive	inactive	inactive	inactive	inactive	inactive	inactive	inactive	inactive	inactive	inactive	inactive	inactive	inactive	–	–	inactive	inactive	inactive	–
CCCC[N+](CCCC)(CCCC)CCCC	inactive	inactive	inactive	inactive	inactive	inactive	inactive	inactive	inactive	inactive	inactive	inactive	inactive	inactive	inactive	inactive	inactive	inactive	inactive	inactive
CCSCc1ccccc1OC(=O)NC	inactive	inactive	inactive	inactive	inactive	inactive	inactive	inactive	inactive	inactive	inactive	inactive	inactive	inactive	inactive	inactive	inactive	inactive	inactive	–
CCCN(CCC)c1c([N+](=O)[O-])cc(C(C)C)cc1[N+](=O)[O-]	61.1 µM (active)	61.1 µM (active)	inactive	inactive	inactive	inactive	inactive	inactive	inactive	inactive	inactive	inactive	inactive	inactive	inactive	inactive	inactive	inactive	inactive	inactive
O=[N+]([O-])O[C@H]1CO[C@H]2[C@@H]1OC[C@H]2O[N+](=O)[O-]	inactive	inactive	inactive	inactive	inactive	inactive	–	inactive	inactive	inactive	inactive	inactive	inactive	inactive	inactive	inactive	inactive	inactive	inactive	inactive
Cc1cnc(C2=NC(C)(C(C)C)C(=O)N2)c(C(=O)O)c1 (stereo not drawn)	inactive	inactive	inactive	inactive	inactive	inactive	–	inactive	inactive	inactive	inactive	inactive	inactive	inactive	inactive	inactive	inactive	inactive	inactive	inactive
CN[C@@H](C)[C@H](O)c1ccccc1	inactive	inactive	inactive	inactive	inactive	inactive	26.6 µM (active)	inactive	inactive	inactive	inactive	inactive	inactive	inactive	inactive	inactive	inactive	inactive	inactive	–
Oc1cccc(Cl)c1	inactive	inactive	inactive	inactive	inactive	inactive	inactive	inactive	inactive	inactive	inactive	inactive	inactive	inactive	inactive	inactive	inactive	inactive	–	inactive
COCc1cnc(C2=NC(C)(C(C)C)C(=O)N2)c(C(=O)O)c1 (stereo not drawn)	inactive	inactive	inactive	inactive	inactive	inactive	inactive	inactive	inactive	inactive	inactive	inactive	inactive	inactive	inactive	–	inactive	inactive	inactive	inactive
O=C=NC1CCCCC1	inactive	inactive	inactive	inactive	inactive	inactive	12.2 µM (active)	–	inactive	inactive	inactive	54.6 µM (active)	inactive	inactive	–	inactive	inactive	inactive	inactive	–
Nc1c(Br)cc(Br)c2c1C(=O)c1ccccc1C2=O	inactive	inactive	inactive	inactive	inactive	inactive	inactive	inactive	inactive	inactive	inactive	7.25 µM (active)	inactive	inactive	inactive	–	inactive	inactive	inactive	–
C1CS1	inactive	inactive	inactive	inactive	inactive	inactive	inactive	inactive	inactive	inactive	inactive	inactive	inactive	inactive	inactive	inactive	inactive	inactive	inactive	inactive
CON(C)C(=O)Nc1ccc(Cl)cc1	inactive	inactive	inactive	inactive	inactive	inactive	inactive	inactive	inactive	inactive	inactive	27.3 µM (active)	inactive	inactive	inactive	inactive	inactive	inactive	inactive	–
CCC[N+](CCC)(CCC)CCC	inactive	inactive	inactive	inactive	inactive	inactive	inactive	inactive	inactive	inactive	inactive	inactive	inactive	inactive	inactive	inactive	inactive	inactive	–	inactive
CCCCCBr	inactive	inactive	inactive	inactive	inactive	inactive	inactive	inactive	inactive	inactive	inactive	inactive	inactive	inactive	inactive	inactive	inactive	inactive	inactive	inactive
C=C(Cl)Cl	inactive	inactive	inactive	inactive	inactive	inactive	inactive	inactive	inactive	inactive	inactive	–	inactive	inactive	inactive	inactive	inactive	inactive	inactive	–
C[N+]1(CCC(C(N)=O)(c2ccccc2)c2ccccc2)CCCCC1	inactive	inactive	inactive	inactive	inactive	inactive	inactive	inactive	inactive	inactive	inactive	inactive	inactive	inactive	inactive	inactive	inactive	inactive	inactive	inactive
CCCSP(=S)(OCC)Oc1ccc(SC)cc1 (stereo not drawn)	inactive	inactive	inactive	inactive	inactive	inactive	inactive	inactive	inactive	inactive	inactive	–	inactive	inactive	inactive	inactive	inactive	inactive	–	inactive
C[C@H]1O[C@H](OC2[C@@H](O)[C@@H](O)C(O)[C@H](O)[C@H]2O)[C@@H](N)C[C@@H]1N=C(N)C(=O)O (stereo partly drawn)	inactive	inactive	inactive	inactive	inactive	inactive	inactive	inactive	inactive	inactive	inactive	inactive	inactive	inactive	inactive	inactive	inactive	inactive	inactive	–
CCC(C)Cl (stereo not drawn)	inactive	inactive	inactive	inactive	inactive	inactive	inactive	inactive	inactive	inactive	inactive	–	inactive	inactive	inactive	inactive	inactive	inactive	inactive	–
Cc1ccc2c(C)cccc2c1	inactive	inactive	inactive	inactive	inactive	inactive	inactive	inactive	inactive	inactive	inactive	inactive	inactive	–	inactive	–	inactive	inactive	inactive	inactive
